Laboratory results: PubChem BioAssay AID1159580 (chemical genetic matrix, 2015)
Hit rate of the full screen: of about 5,500 compounds, about 2,000 (36%) were called active. Another 18% or so got no clear call; they are omitted. Cut-off read from the data, not from the text of the source: active = normalized growth mostly below about 0.91 (no sharp cut-off); inconclusive = no clear call, values can overlap the other calls; inactive = mostly above about 0.92. The list shows a part of the results.

Assay: chemical genetic growth profiling, strain panel (AID 1159580);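 note: tested at 20 µM; growth read once vehicle control cultures reached saturation at 30 °C; 1 = growth at the plate median or of vehicle wells; lower values mean less growth of the strain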
Conditions: S. cerevisiae deletion strains, growth OD

Measured: normalized growth

COC(=O)C[C@H]1C(C)(C)C2(Cl)O[C@@]34CC2C(=O)[C@]1(C)C3CC[C@]1(C)C4=CC(=O)O[C@H]1c1ccoc1 (stereo not given in full)
inactive: locus YAL013W, strain DEP1, hits give low values 1.01 | locus YBR021W, strain FUR4, hits give low values 0.995 | locus YBR229C, strain ROT2, hits give low values 1 | locus YCL029C, strain bik1, hits give low values 1.01 | locus YDL035C, strain GPR1, hits give low values 1.02 | locus YDL074C, strain BRE1, hits give low values 0.989 | locus YDL101C, strain DUN1, hits give low values 0.997 | locus YDL134C, strain PPH21, hits give low values 0.999 | locus YDL185W, strain tfp1, hits give low values 0.994 | locus YDL192W, strain arf1, hits give low values 0.99 | locus YDR101C, strain arx1, hits give low values 0.993 | locus YDR162C, strain NBP2, hits give low values 0.971 | locus YDR318W, strain mcm21, hits give low values 1 | locus YDR388W, hits give low values 0.993 | locus YDR502C, strain sam2, hits give low values 0.996 | locus YEL061C, strain CIN8, hits give low values 1 | locus YER110C, hits give low values 0.993 | locus YER155C, strain BEM2, hits give low values 1.01 | locus YER167W, strain BCK2, hits give low values 1.01 | locus YGL078C, strain dbp3, hits give low values 0.99 | locus YGL086W, strain mad1, hits give low values 0.989 | locus YGL248W, strain PDE1, hits give low values 1 | locus YGR078C, strain PAC10, hits give low values 0.991 | locus YGR135W, strain pre9, hits give low values 0.976 | locus YGR252W, strain gcn5, hits give low values 0.966 | locus YHR030C, strain SLT2, hits give low values 0.999 | locus YHR079C, strain IRE1 (second series), hits give low values 0.996 | locus YHR094C, strain hxt1, hits give low values 0.995 | locus YHR129C, strain ARP1, hits give low values 1 | locus YHR200W, strain rpn10, hits give low values 0.992 | locus YIL066C, strain RNR3, hits give low values 1.01 | locus YIL073C, strain SPO22, hits give low values 1 | locus YIL125W, strain kgd1, hits give low values 1 | locus YIR030C, strain dcg1, hits give low values 0.986 | locus YJL095W, strain BCK1, hits give low values 0.996 | locus YJL134W, strain LCB3, hits give low values 1.01 | locus YJL168C, strain set2, hits give low values 0.987 | locus YJL187C, strain SWE1 (second series), hits give low values 1 | locus YJR075W, strain HOC1, hits give low values 1.01 | locus YKL009W, strain mrt4, hits give low values 0.983 | locus YKL068W, hits give low values 1.01 | locus YKL085W, strain MDH1 (second series), hits give low values 0.996 | locus YKL085W, strain MDH1, hits give low values 0.996 | locus YKR001C, strain vps1, hits give low values 1 | locus YLR039C, strain RIC1, hits give low values 1.05 | locus YLR058C, strain SHM2, hits give low values 1 | locus YLR102C, strain apc9, hits give low values 1 | locus YLR268W, strain sec22, hits give low values 1 | locus YLR342W, strain FKS1 (second series), hits give low values 1.02 | locus YLR371W, strain rom2, hits give low values 0.996 | locus YLR418C, strain cdc73, hits give low values 0.96 | locus YML016C, strain PPZ1, hits give low values 1.01 | locus YML032C, strain rad52, hits give low values 0.995 | locus YML124C, strain tub3, hits give low values 0.992 | locus YMR078C, strain ctf18, hits give low values 1.01 | locus YMR223W, strain ubp8, hits give low values 0.979 | locus YMR307W, strain GAS1, hits give low values 0.957 | locus YNL067W, strain RPL9B, hits give low values 1 | locus YNL153C, strain GIM3, hits give low values 1 | locus YNL233W, strain BNI4, hits give low values 0.995 | locus YNL250W, strain rad50, hits give low values 0.995 | locus YNL271C, strain bni1, hits give low values 0.998 | locus YNL298W, strain CLA4, hits give low values 0.99 | locus YNL307C, strain MCK1, hits give low values 0.991 | locus YNR052C, strain pop2, hits give low values 0.998 | locus YOL006C, strain TOP1, hits give low values 1.02 | locus YOL012C, strain htz1 0.78 | locus YOL147C, strain pex11, hits give low values 0.99 | locus YOR061W, strain CKA2, hits give low values 1.01 | locus YOR069W, strain VPS5, hits give low values 1 | locus YOR136W, strain idh2, hits give low values 0.988 | locus YOR144C, strain elg1, hits give low values 0.995 | locus YOR184W, strain ser1, hits give low values 1.01 | locus YOR316C, strain cot1, hits give low values 0.988 | locus YPL241C, strain CIN2, hits give low values 1 | locus YPR119W, strain clb2, hits give low values 0.989 | locus YPR141C, strain kar3, hits give low values 0.997 | locus YPR163C, strain tif3, hits give low values 0.991 | locus YPR167C, strain met16, hits give low values 0.991 | strain wtn01, hits give low values 1.02
